Where “and” joins values, the source holds several entries; their conditions need not be identical. Identical values can stand only once. Inconclusive results are not listed. Calls of active or inactive are those of the source. Unless noted, how the calls were made is not given here.
Key:
[1] = hESC survival regulators, cell-based (AID 493140); conditions: human embryonic stem cell survival screen; stronger effect = higher value;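 further: cells exposed to compounds for four days before counting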
[2] = system: Aerobactin synthetase IucA (Klebsiella pneumoniae, hypervirulent); experiment: IucA enzyme inhibition, biochemical, LOPAC library, absorbance readout (AID 1346212); conditions: IucA enzyme assay, absorbance (OD) readout; stronger effect = lower value;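 tested at 8 µM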;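 further: 100% = no compound wells and 0% = no enzyme wells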
[3] = sensitizers of A549 cells to miR-34 induction, primary screen, imaging, A549 dox-inducible miR-34, nuclei and caspase counts (AID 1347080;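 active means compounds whose cell count with miR-34 switched on is under 0.7 times the count with it off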); conditions: A549 miR-34 inducible, Hoechst nuclei count, 48 h
[4] = inhibitors of Cryptococcus chitosan production, flow cytometry, Cibacron Brilliant Red staining (AID 1347148); conditions: Cryptococcus neoformans chitosan, stronger effect = lower value; at 10 µM unless noted;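 further: compound exposure lasted three days at 37 degrees C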
[5] = circadian clock period modulators, cell-based, LOPAC library, luminescence reporter (AID 2774); conditions: circadian reporter cells, at 7 µM, actives lie on both sides;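 further: values are relative to mean of DMSO wells on each plate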
[6] = system: Hepatitis C virus NS3 helicase; experiment: HCV NS3 helicase inhibitors, primary screen, biochemical, fluorescence polarization, LOPAC1280 library (AID 687035; in the data active means inhibition above about 37%); conditions: Purified HCV NS3 helicase, Cy5-dT15 ssDNA binding fluorescence polarization; stronger effect = higher value; concentration not given here
[7] = Cy5 fluorescence quenching or enhancement artefacts, artefact control for HCV NS3 helicase inhibitor project, biochemical, LOPAC1280 (AID 687037); conditions: Cy5-DNA-NS3h complex fluorescence interference counterscreen
[8] = phospholipid biosynthesis inhibitors in animal cells, primary screen, cell-based, LOPAC library, screen 4 (AID 1347384); conditions: phospholipid biosynthesis inhibition screen, at 10 µM
[9] = viability rescue of complex I mutant cybrids, primary screen, cell-based, galactose medium, ATP luminescence (AID 1645843;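 active means z-score of at least 1.8 in each of two replicates, scored against plate mean and spread of sample wells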;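 further: positive z means more ATP and so rescue of galactose-driven cybrid death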); conditions: complex I mutant cybrid cells, 72 h, stronger effect = higher value
[10] = growth inhibition of DIPG glioma cells, dose response, cell-based, SU-DIPG-IV, MIPE4.0, CellTiter-Glo, qHTS (AID 1347063; cut-off not given, nearly all actives have AC50 up to about 30 µM;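 further: compound exposure lasted 48 hours before the viability readout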); conditions: SU-DIPG-IV viability, CellTiter-Glo ATP luminescence
[11] = liver-stage malaria parasite growth inhibition, primary screen, cell-based, HepG2, luciferase luminescence, HepG2 viability (AID 624349; in the data active means parasite load remaining mostly below about 12%, no sharp cut-off; inactive means mostly above about 10%;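 further: 100% = mean of DMSO negative control wells on the same plate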); conditions: P. berghei liver stage in HepG2, luciferase luminescence, concentration not given here; parasite load remaining: stronger effect = lower value; viability: measured here: HepG2 viability without parasites
[12] = viability loss in pontine glioma line – cell-based, SU-DIPG-XXV, MIPE5.0, CellTiter-Glo, qHTS, dose response (AID 1347065; cut-off not given, nearly all actives have AC50 up to about 26 µM;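 further: cells exposed to compound for 48 hours before ATP readout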); conditions: CellTiter-Glo ATP luminescence
[13] = JHH-DIPG-1 glioma cell viability, MIPE5.0 library, CellTiter-Glo luminescence, qHTS (AID 1347067; cut-off not given, nearly all actives have AC50 up to about 26 µM;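 further: cells exposed to compound for 48 hours before readout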); conditions: JHH-DIPG-1 glioma viability, CellTiter-Glo ATP luminescence
[14] = SU-DIPG-XXV glioma cell viability, MIPE5.0 library, qHTS (AID 1347068; cut-off not given, nearly all actives have IC50 up to about 30 µM)
[15] = measured here: relative caspase fold change +Dox/-Dox
[16] = measured here: total cells with miR-34 induction, stronger effect = lower value
[17] = measured here: total cells without miR-34 induction

Structure (SMILES)	survival [1]	remaining activity [2]	fold change ([3]; stronger effect = lower value)	fold change [3, 15]	cell count [3, 16]	cell count [3, 17]	fold fluorescence [4]	period change [5]	inhibition [6]	fluorescence ratio (interference) [7]	outcome [8]	z-score [9]	AC50 [10]	parasite load remaining [11]	viability [11]	AC50 [12]	AC50 [13]	outcome [14]
N#C/C(=C\c1ccc(O)c(O)c1)C(N)=S	132 (inactive)	89.1% (inactive)	0.909 (inactive)	1.22	4790	5270	5.68 [at 227 µM] (inactive)											
NC(=O)COc1c(F)cc(SCCNS(=O)(=O)c2ccccc2)cc1F		109% (inactive)	0.978 (inactive)	0.398	9150	9360		-0.08 h (inactive)	-2% (inactive)	1 (inactive)	inactive	0.24 (inactive)						
NC(=O)c1ccc(OCC(O)CN2CC=C(c3ccc(F)cc3)CC2)cc1 (stereo not given)		103% (inactive)	1.01 (inactive)	1.9	9620	9570		0.145 h (inactive)	-1% (inactive)	0.9 (inactive)	inactive	-0.85 (inactive)						
CCCN1CCc2cccc3c2[C@H]1Cc1ccc(O)c(O)c1-3		109% (inactive)	1.06 (inactive)	0.965	7250	6850		0.32 h (inactive)	-3% (inactive)	1 (inactive)	inactive	-1.03 (inactive)						
Cc1c(C(=O)c2cccc3ccccc23)c2cccc3c2n1[C@H](CN1CCOCC1)CO3	106 (inactive)	99.8% (inactive)	0.941 (inactive) and 0.94 (inactive)	1.39 and 1.17	5730 and 5540	6090 and 5900		-0.065 h (inactive)	-8% (inactive)	1 (inactive)			9.35 µM (active)					
c1ccc2c(N3CCNCC3)cccc2c1		77.2% (inactive)	0.966 (inactive)	1.06	8750	9060		0.19 h (inactive)	-1% (inactive)	1 (inactive)	inactive	-0.255 (inactive)						
CC12NC(Cc3ccccc31)c1ccccc12 (stereo not given)		120% (inactive)	1.01 (inactive) and 0.879 (inactive)	1.28 and 2.22	10300 and 11700	10100 and 13300		0.25 h (inactive)	-3% (inactive)	0.9 (inactive)	inactive	-0.15 (inactive)		63.2% (inactive)	167%			
CC(C)Oc1cccnc1N(C)C1CCN(Cc2ccccc2)CC1		99.8% (inactive)	0.905 (inactive)	1.08	8620	9520		0.225 h (inactive)	-3% (inactive)	1 (inactive)	inactive	-0.4 (inactive)						
CN1CCc2cccc(Cl)c2CC1		114% (inactive)	1.03 (inactive)	1.41	9920	9620		0.06 h (inactive)	-4% (inactive)	1 (inactive)	inactive	0.41 (inactive)						
CC(C)NP(=O)(NC(C)C)OP(=O)(NC(C)C)NC(C)C		90.6% (inactive)	0.945 (inactive)	1.32	9680	10200		0.055 h (inactive)	-5% (inactive)	1 (inactive)	inactive	0.25 (inactive)						
CN1CC[C@@]2(C)c3cc(O)ccc3N(C)C12 (stereo not given in full)	4.58 (inactive)	92.9% (inactive)	1.09 (inactive)	1.19	8970	8270		-0.055 h (inactive)	1% (inactive)	1 (inactive)	inactive	-1.04 (inactive)						
NC1CCc2cc(O)c(O)cc2C1 (stereo not given)		106% (inactive)	0.979 (inactive) and 0.806 (inactive)	1.51 and 1.21	9700 and 3720	9900 and 4610		0.115 h (inactive)	-1% (inactive)	1 (inactive)	inactive	-0.895 (inactive)						
C[N+](C)(C)CCOC(=O)CBr		126% (inactive)	1.01 (inactive)	2.27	10100	10100		0.015 h (inactive)	-2% (inactive)	1 (inactive)	inactive	0.69 (inactive)						
CC(=O)c1c(O)c(C)c(O)c(Cc2c(O)c3c(c(C(=O)/C=C/c4ccccc4)c2O)OC(C)(C)C=C3)c1O	142 (inactive)	100% (inactive)	0.991 (inactive) and 1.02 (inactive)	1.01 and 0.826	1480 and 1570	1490 and 1540	4.65 [at 96.8 µM] (inactive)	0.065 h (inactive)	-3% (inactive)	0.9 (inactive)	active	-1.27 (inactive)				20.9 µM (active)	23.5 µM (active)	inactive
C[C@]12CCC3C(CC[C@H]4C[C@H](O)CC[C@]34C)C1CC[C@@H]2C(=O)CO (stereo not given in full)		121% (inactive)	1.06 (inactive)	0.876	10400	9790		0.065 h (inactive)	-2% (inactive)	1 (inactive)	inactive	-0.26 (inactive)						

Reference: PubChem BioAssay
